SMILES strings stand for the structures. The list shows a part of the results. Values without a mark were called inactive.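 The calls were made as follows: active = mean inhibition across replicates above a set limit taken from the earlier primary screen (cut at about 11% in these data); inactive = the rest.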

Chain of RNA-editing ligase 1, mitochondrial (Trypanosoma brucei brucei) (P86926 whole entry, looked up): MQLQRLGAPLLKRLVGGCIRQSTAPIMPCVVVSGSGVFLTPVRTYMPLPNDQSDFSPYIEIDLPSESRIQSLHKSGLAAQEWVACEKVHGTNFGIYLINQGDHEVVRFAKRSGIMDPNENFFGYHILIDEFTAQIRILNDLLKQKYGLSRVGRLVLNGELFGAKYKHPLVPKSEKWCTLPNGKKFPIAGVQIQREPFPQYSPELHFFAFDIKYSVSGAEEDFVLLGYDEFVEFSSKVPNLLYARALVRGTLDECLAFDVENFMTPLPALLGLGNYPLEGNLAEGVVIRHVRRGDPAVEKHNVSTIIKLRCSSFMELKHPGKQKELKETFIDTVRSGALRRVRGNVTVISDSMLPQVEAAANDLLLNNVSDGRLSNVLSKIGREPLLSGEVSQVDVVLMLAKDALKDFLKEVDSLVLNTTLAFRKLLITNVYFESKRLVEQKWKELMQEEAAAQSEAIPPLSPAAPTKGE

The experiment has as its target RNA-editing ligase 1, mitochondrial (Trypanosoma brucei brucei) (UniProt P86926). In words: T. brucei editing ligase REL1 blockade – biochemical, FRET fluorescence, triplicate, confirmation (AID 1117282).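 Also: 0% = REL1 with substrate and DMSO and 100% = REL1 plus control inhibitor NSC42067.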 Particulars: TbREL1 RNA ligation, at 9.66 µM, stronger effect = higher value.
For orientation: inhibition means the share of the control response that was lost under treatment. On to `CN1CCN(c2cc(N3CCNCC3)ccc2[N+](=O)[O-])CC1`, for which the inhibition was 9.79%.
Turning to `O=c1[nH]c2ccccc2n1C1CCN(C(c2ccccc2)c2nnnn2Cc2ccccc2)CC1` (stereo not drawn), the inhibition was 1.44%.
As for `CC1CCCCN1Cc1cccnc1` (stereo not drawn), the inhibition was 5.17%.

Source of the values: PubChem BioAssay AID1117282 (The Scripps Research Institute Molecular Screening Center, 2014).
